Bioassay records from PubChem.
Only some compounds are listed: those with a hit (about 0.9% of all), similar ones and a draw of the others.
CDC25B-CDK2 inh: human CDC25B-CDK2/CyclinA binding inhibition. z-score (test concentration not listed). 0.72% of 94,000 active. P30305+P24941. HTRF CDC25B-CDK2/CyclinA binding, anti-His/anti-Flag; active compounds read high; in the data active = z-score above about 3.2
TAR Tat displ: HIV-1 TAR-Tat binding disruption | HIV-1 TAR RNA, Tat peptide displacement FRET; active compounds read high | z-score (concentration not given with the values) | 0.6% of 100,000 active | AID 1259389; active = z-score of 3 or more in at least 2 runs
* hit, by the source's call; nt = no result shown.

SMILES	CDC25B-CDK2 inh	TAR Tat displ
Cc1ccc(CSc2nc3cccnc3n2Cc2cc(=O)n3ccccc3n2)cc1	nt	-0.24
NNC(=O)c1csc(-c2ccccc2)n1	-1.1	nt
COc1ccc2c(c1)[C@@H]1C=CC[C@@H]1[C@H](c1ccc(C(=O)O)cc1)N2	4.2	14*
Cc1cc(NCCCN(C)C)n2nc(C(F)(F)F)c(-c3ccc(Cl)cc3)c2n1	-1.2	0.98
COc1ccc(C2CC(=O)N3CN(c4ccc(N(C)C)cc4)CSC3=C2C#N)cc1 (stereo not given)	5.5*	-0.01
CCN1CCN(c2nc(N(C)C)nc3c2cnn3C)CC1	nt	1.5
Cc1cc(-c2ccc(S(=O)(=O)Nc3ccccc3Cl)s2)on1	nt	0.55
COc1ccc(Cl)cc1-c1noc(-c2ccco2)n1	-0.76	-1.2
O=C(O)c1c[nH]c2c(ccc3ccccc32)c1=O	1.8	9.3*
C#CCn1c2ccccc2c2nc3ccccc3nc21	nt	0.07
C=CCNC(=S)Nc1ccc2nc3c4ccccc4c4ccccc4c3nc2c1	4.7*	nt
Fc1ccccc1COc1nsnc1N1CCOCC1	-0.67	-0.07
Cc1sc(-c2c[nH]c3ccccc23)nc1-c1c[nH]c2ccccc12	18*	nt
O=C(O)C1C2CC=CC2c2cc(Br)cc3c2N1CC1CC=CC31 (stereo not given)	4.9*	20*
COc1ccc2nc(Nc3sc4c(c3C(N)=O)CCCC4)sc2c1	4.3*	-1.3
Oc1c(C2=NNC(c3ccccc3)C2)ccc2ccccc12 (stereo not given)	-2.8	nt
Cc1cc(C(=O)C(=O)Nc2nncs2)c(C)n1-c1ccccc1	-2.4	6.9
COc1cc(-c2nc(-c3ccccc3)c(-c3ccccc3)[nH]2)ccc1O	-0.82	nt
O=c1c2c(nc3n1CCOC3)sc1c(O)c(Br)ccc12	-9.8	nt
CN1CCc2c(n(CC(O)CN3C(=O)c4ccccc4S3(=O)=O)c3ccccc23)C1=O (stereo not given)	19*	0.59
COc1cccc(OC)c1C(=O)NN	-2.1	nt
CCS(=O)(=O)c1ncc(Cl)c(C(=O)Nc2sc3c(c2C#N)CCCC3)n1	-2.8	2.4
COc1ccc(C(=O)c2c(N)c(-c3nc(-c4ccccc4)cs3)c3ccccn23)cc1	-0.57	3.6
CCOC(=O)c1nc(Nc2ccc(S(=O)(=O)Nc3nc(C)cc(C)n3)cc2)c2ccccc2n1	-1.4	nt
Cc1cc(C)c(I)c(C)c1	-2.1	nt
SMILES	CDC25B-CDK2 inh	TAR Tat displ
CN1CCN(C(=O)CCn2c(=O)oc3ccccc32)CC1	-0.23	nt
O=C(Nc1cccc2nsnc12)c1nc(-n2cnnc2)ccc1Br	nt	2.5
O=c1cc(CSc2nc3ccccc3[nH]2)nc2sc(-c3cccs3)nn12	0.61	0.82
Cc1cc(NCc2ccc3c(c2)OCO3)n2nc(-c3ccco3)nc2n1	nt	-1.3
O=C(Nc1ccc(S(=O)(=O)N2CCCCC2)cc1)c1ccc(Br)o1	0.26	nt
COc1ccc(S(=O)(=O)c2cnc3ccc(OC)cc3c2N2CCC(C(N)=O)CC2)cc1	-0.6	-0.16
Cn1c(=O)c(C(=O)Nc2ccc(F)cc2)nn(-c2ccc(Cl)cc2)c1=O	nt	0.9
COC(=O)c1cc(NC(=O)c2ccc3ccccc3c2)cc(C(=O)OC)c1	-2	nt
O=c1ccc2cc(O)c(O)cc2o1	nt	25*
CCCn1nccc1-c1ccc2c(c1)CN1CCC(O)C1=N2 (stereo not given)	nt	0.63
Oc1c(CN2CCN(Cc3ccc4cccnc4c3O)CC2)ccc2cccnc12	-4.2	9.4*
Cc1c(-c2nnc(N)o2)c2cc(O)ccc2n1C	1.2	0.89
CCOc1ccc(Nc2nc(Nc3ccc(OC)cc3)nc(N)c2[N+](=O)[O-])cc1	nt	-0.01
CCCc1nn2cc(-c3cccc(OC)c3)nc2s1	-0.58	0.28
COC(=O)c1sccc1NC(=O)c1cccs1	6.7*	nt
COCCCNC(=O)C1CCCN(S(=O)(=O)N2CCOCC2)C1 (stereo not given)	nt	-0.91
CN(C(=O)Cc1noc2ccccc12)c1cccc(Cl)c1	-0.88	0.74
Cc1cc(C)n(-c2cc(Nc3ccc(F)cc3)ncn2)n1	nt	-0.72
COc1ccccc1N1CSC2=C(C#N)C(c3ccc(Br)cc3)CC(=O)N2C1 (stereo not given)	1.5	-4.8
N#CC1=C2SCN(c3ccccc3F)CN2C(=O)CC1c1ccccc1 (stereo not given)	6.5*	0.23
